For some of these results: Potency and affinity values are given separately. Calls of active or inactive are those of the source. The rule behind the calls is not given here. Peptide text beside a SMILES is read from it.
Columns and labels:
[1] = Ebola virus entry assay, green fluorescence channel
[2] = Ebola virus entry assay, blue channel fluorescence
[3] = Ebola virus entry assay, green channel fluorescence
[4] = Ebola virus entry assay, reporter ratio channel; AC50: Channel type: primary unless noted; outcome: Channel type: primary unless noted
[5] = Ebola virus entry assay, blue channel (ratio component)

Measured: efficacy
Throughout, for efficacy: 0% is about no effect.

Cc1cc(NS(=O)(=O)c2ccc(N)cc2)no1
inactive: [1] 21.6% | [2] | [3] | [4] | [5]

CCCc1c(OCCCCc2nn[nH]n2)ccc(C(C)=O)c1O
inactive: [1] 28.7% | [2] | [3] | [4] | [5]

CC(O)C(=O)O (stereo not given)
inactive: [1] 12.5% | [2] | [3] | [4] | [5]

COc1cc(OC)nc(O[C@H](C(=O)O)C(OC)(c2ccccc2)c2ccccc2)n1
inactive: [1] 36.2% | [2] | [3] | [4] | [5]

CCCN1CCCC[C@H]1C(=O)Nc1c(C)cccc1C
inactive: [1] 17.3% | [2] | [3] | [4] | [5]

O=C(CO)[C@@H](O)[C@H](O)[C@@H](O)CO
inactive: [1] 18.6% | [2] | [3] | [4] | [5]

OC[C@@H](O)[C@@H](O[C@@H]1O[C@H](CO)[C@H](O)[C@H](O)[C@H]1O)[C@H](O)[C@@H](O)CO
inactive: [1] -17.2% | [2] | [3] | [4] | [5]

Cc1cccc(C)c1NC(=O)CC12CCCN1CCC2
inactive: [1] -14.9% | [2] | [3] | [4] | [5]

CCc1cccc(CC)c1NC(=O)CN(CC(=O)O)CC(=O)O
inactive: [1] 15.2% | [2] | [3] | [4] | [5]

COc1ccc(-c2ccc3cc(C(=O)O)ccc3c2)cc1C12CC3CC(CC(C3)C1)C2
inactive: [1] 13% | [2] | [3] | [4] | [5]

Cc1cccc(C)c1NC(=O)CN1CCCCCC1
inactive: [1] -23% | [2] | [3] | [4] | [5]

Cc1cc(O)c2c(O)c3c(O)cccc3cc2c1
inactive: [1] 34.7% | [2] | [3] | [4] | [5]

CN(C)CCN(Cc1ccsc1)c1ccccn1
inactive: [1] -18.4% | [2] | [3] | [4] | [5]

O=C(O)Cc1cccc(-c2cc(CCCCCCc3ccc(O[C@H]4O[C@H](CO)[C@@H](O)[C@H](O)[C@@H]4O)c(-c4cccc(CC(=O)O)c4)c3)ccc2O[C@H]2O[C@H](CO)[C@@H](O)[C@H](O)[C@@H]2O)c1
inactive: [1] -7.69% | [2] | [3] | [4] | [5]

COc1ccc2nc(SCc3ncc(C)c(OC)c3C)[nH]c2c1
inactive: [1] -11.5% | [2] | [3] | [4] | [5]

Nc1ncnc2c1ncn2[C@@H]1O[C@H](COP(=O)(O)O)[C@@H](O)[C@H]1O
inactive: [1] 14.6% | [2] | [3] | [4] | [5]

Cc1cc(O)c2ccccc2c1O
inactive: [1] 13.4% | [2] | [3] | [4] | [5]

Nc1c[n+](N2CCOCC2)no1
inactive: [1] -8.8% | [2] | [3] | [4] | [5]

CCCCCCNC(=O)n1cc(F)c(=O)[nH]c1=O
inactive: [1] -33.6% | [2] | [3] | [4] | [5]

CCO/C([O-])=N/c1c[n+](N2CCOCC2)no1
inactive: [1] -25.2% | [2] | [3] | [4] | [5]

CC[C@H](C)[C@H](N)C(=O)O
inactive: [1] -38.6% | [2] | [3] | [4] | [5]

C[N+](C)(C)CCOC(N)=O
inactive: [1] 12.2% | [2] | [3] | [4] | [5]

O=C(O)c1cc(=O)c2ccccc2o1
inactive: [1] -28.1% | [2] | [3] | [4] | [5]

CC(C)(Oc1ccc(C2CC2(Cl)Cl)cc1)C(=O)O (stereo not given)
inactive: [1] 16.1% | [2] | [3] | [4] | [5]

C[C@]12CC[C@H]3[C@@H](CCC4=CC(=O)CC[C@@H]43)[C@@H]1CC[C@@H]2OC(=O)CCc1ccco1
inactive: [1] -14.7% | [2] | [3] | [4] | [5]

CN1[C@@H]2CC(OC(=O)[C@H](CO)c3ccccc3)C[C@H]1[C@@H]1O[C@@H]12 (stereo not given in full)
inactive: [1] -18.3% | [2] | [3] | [4] | [5]

Cc1cc(=O)n(-c2ccccc2)n1C
inactive: [1] -22% | [2] | [3] | [4] | [5]

COc1ccc(C(=O)NCc2ccc(OCCN(C)C)cc2)cc1OC
inactive: [1] -7.96% | [2] | [3] | [4] | [5]

CC(=O)OC[C@H]1O[C@@H](OC(C)=O)[C@H](OC(C)=O)[C@@H]1OC(C)=O
inactive: [1] 18.7% | [2] | [3] | [4] | [5]

Cc1cc(CCCOc2c(C)cc(-c3noc(C(F)(F)F)n3)cc2C)on1
inactive: [1] 12.1% | [2] | [3] | [4] | [5]

COc1ccc(S(=O)(=O)Nc2nnc(CC(C)C)s2)cc1
inactive: [1] -19% | [2] | [3] | [4] | [5]

CCc1cc(S(=O)(=O)O)c2cc(C(C)C)cccc1-2
inactive: [1] 18.8% | [2] | [3] | [4] | [5]

O=C(O)Cc1ccc(-c2ccccc2)cc1
inactive: [1] 14.2% | [2] | [3] | [4] | [5]

N#CC1(c2ccc(F)cc2)CCC(=O)CC1
inactive: [1] 28.6% | [2] | [3] | [4] | [5]

CC[N+](CC)(CCNC(=O)C(=O)NCC[N+](CC)(CC)Cc1ccccc1Cl)Cc1ccccc1Cl
inactive: [1] -9.71% | [2] | [3] | [4] | [5]

O=C(OCCN1CCOCC1)c1cccnc1Nc1cccc(C(F)(F)F)c1
inactive: [1] -15.5% | [2] | [3] | [4] | [5]

CC(C)C(=O)Nc1cccc(C(F)(F)F)c1
inactive: [1] 16.7% | [2] | [3] | [4] | [5]

CCCCCC=CCC=CCCCCCCCC(=O)OCC
inactive: [1] 15.2% | [2] | [3] | [4] | [5]

Nc1nc(N)c(-c2ccccc2)s1
inactive: [1] 13% | [2] | [3] | [4] | [5]

CCCCCCCCCCCCOCCO
inactive: [1] -11.3% | [2] | [3] | [4] | [5]

CN(C)C(=O)COC(=O)Cc1ccc(OC(=O)c2ccc(N=C(N)N)cc2)cc1
inactive: [1] -14.4% | [2] | [3] | [4] | [5]

CNCc1ccccc1
inactive: [1] -19.2% | [2] | [3] | [4] | [5]

COC(=O)c1cccnc1
inactive: [1] 12.2% | [2] | [3] | [4] | [5]

CO[C@@H]1[C@@H](OC(N)=O)[C@@H](O)[C@H](Oc2ccc3c(O)c(NC(=O)c4ccc(O)c(CC=C(C)C)c4)c(=O)oc3c2C)OC1(C)C
inactive: [1] 15.5% | [2] | [3] | [4] | [5]

CN=C(NC#N)NCCSCc1csc(N=C(N)N)n1
inactive: [1] -13.8% | [2] | [3] | [4] | [5]

COc1ccc(C(=O)N2CCN(CC(=O)N3CCOCC3)CC2)cc1
inactive: [1] -11.2% | [2] | [3] | [4] | [5]

Oc1ccccc1
inactive: [1] 23.9% | [2] | [3] | [4] | [5]

Cc1ccc(O)c2ncccc12
inactive: [1] 17.9% | [2] | [3] | [4] | [5]

CC[N+]1(CC)CCC(OC(=O)C(O)(c2ccccc2)c2ccccc2)C1 (stereo not given)
inactive: [1] -22.9% | [2] | [3] | [4] | [5]

NC(=S)N/N=C/c1cccnc1
inactive: [1] 12.5% | [2] | [3] | [4] | [5]

Oc1ccc(Cl)c2cccnc12
inactive: [1] -23.9% | [2] | [3] | [4] | [5]

CC(=O)Nc1ccccc1
inactive: [1] -20.9% | [2] | [3] | [4] | [5]

O=C(CCBr)N1CCN(C(=O)CCBr)CC1
inactive: [1] 10.2% | [2] | [3] | [4] | [5]

O=S(=O)(O)c1ccc(O)cc1
inactive: [1] 20.2% | [2] | [3] | [4] | [5]

CCCCCCCCCCCC(=O)[O][Sn]([CH2]CCC)([CH2]CCC)[O]C(=O)CCCCCCCCCCC
inactive: [1] -17.6% | [2] | [3] | [4] | [5]

CC(=O)Nc1c(I)cc(I)c(C(=O)O)c1I
inactive: [1] -9.82% | [2] | [3] | [4] | [5]

C[C@@H]1CCC[C@H](C)N1
inactive: [1] -7.35% | [2] | [3] | [4] | [5]

N[C@@H](COP(=O)(O)O)C(=O)O
inactive: [1] -11.1% | [2] | [3] | [4] | [5]

CCCC(=O)OCOC(=O)C1=C(C)NC(C)=C(C(=O)OC)C1c1cccc(Cl)c1Cl (stereo not given)
inactive: [1] 17.3% | [2] | [3] | [4] | [5]

O=C(NCCO[N+](=O)[O-])c1cccnc1
inactive: [1] -12.5% | [2] | [3] | [4] | [5]

O=C(O)Cn1cnnn1
inactive: [1] 14.2% | [2] | [3] | [4] | [5]

CCNC(=O)[C@@H]1CCCN1C(=O)[C@H](CCCN=C(N)N)NC(=O)[C@H](CC(C)C)NC(=O)CNC(=O)[C@H](Cc1ccc(O)cc1)NC(=O)[C@H](CO)NC(=O)[C@H](Cc1c[nH]c2ccccc12)NC(=O)[C@H](Cc1cnc[nH]1)NC(=O)[C@@H]1CCC(=O)N1 (HELM PEPTIDE1{[Glp].H.W.S.Y.G.L.R.P.[CCN[*:1]]}$$$$V2.0)
inactive: [1] 17.9% | [2] | [3] | [4] | [5]

From PubChem BioAssay (NCATS)
